In one assay the target is KBTBD12. The experiment in a line: pooled miR-30 sensor sort-seq; sequence = guide strand. The settings on record: shRNA.
Consider TTGTCTTGACCTACACAGCCAA, for which the sensor-assay potency score (higher = more potent) is -0.566. Still for that read-out and setting: with TAAATCTTCAGCTCCAATCTGC the figure was 0.302; with TTGTAGTGTCTTATTTACCCTA, -0.555.

Another assay deals with KCNAB2. Described as above. The settings on record: shRNA.
Sequence CAAAATACTATCAATCTCGTGG came in with a sensor-assay potency score (higher = more potent) of -0.486.

TAGACTTCTGCTGTATCGAAGA: the sensor-assay potency score (higher = more potent) is -0.756. On the same count and under the same terms, with ATGATCTCCATGGAGCTCCAGC the figure was -1.53; with TTTCAGACCTTCGATTATGTGC, -0.469; with TTGGTGGTGATGACGAGGCTGG, -0.706.

Sequence TTCCTGTAGATCATCCCGGGGG registered a sensor-assay potency score (higher = more potent) of -0.0548. The sequence TTTCTCACGCTGGAACATGTGG returned a sensor-assay potency score (higher = more potent) of -0.804. TATCTTGTGGAACAGCTCCGGC gave a sensor-assay potency score (higher = more potent) of -1.17. On the same count and under the same terms, with TGACAGTTTCGGAAGGACCTGT the figure was 0.657. Regarding TTCTGCTGTATCGAAGAGGTTG, the sensor-assay potency score (higher = more potent) was -0.594.

For TTCGATTATGTGCTTCCTGGAC, the sensor-assay potency score (higher = more potent) was -0.692. With AATACTATCAATCTCGTGGATA, the sensor-assay potency score (higher = more potent) is -1.21.

A further assay has as its target KCNB1. The description is as above. Particulars: shRNA.
Sequence TAGATCTCGTCGATGCCCCAGT came in with a sensor-assay potency score (higher = more potent) of -0.693.

For TACTTTGTCTTTCTTACCCATA, the sensor-assay potency score (higher = more potent) was -1.04. Take TTCATCTGCTCTTTCTTCTGGT: the sensor-assay potency score (higher = more potent) came out at 0.512. In the case of TAGAAGTTGAGGATGGAGGTGA, the sensor-assay potency score (higher = more potent) turned out to be 0.819. Sequence TTAGTTTTCATGGAACTCTTGG yielded a sensor-assay potency score (higher = more potent) of 0.191. The same measure, in the same setting: with TTTTCTCCGATCTTGTCCCCGT the figure was -0.234.

With TTGAACTTGGTGTCGTCCTCAT, the sensor-assay potency score (higher = more potent) was 0.219. Turning to TACATGTCTTCCAACTGCTGAA, the sensor-assay potency score (higher = more potent) was -0.486. Sequence TTTGAACTTGGTGTCGTCCTCA came in with a sensor-assay potency score (higher = more potent) of 0.816. As to TACTCGTTGTCGTCGAGGCTGT, the sensor-assay potency score (higher = more potent) was -0.424. For the sequence TTTCTCAACCACAATGTCCATC, the sensor-assay potency score (higher = more potent) is -0.571.

The next assay concerns the target KCNC1. The description is as above. Particulars: shRNA.
Consider AATTTCTAAAATTTCTTCCTGG, for which the sensor-assay potency score (higher = more potent) amounted to 0.198. Same read-out and setting: in the case of ATGAACTCTACCTTGTTGGGGC it was 0.181. Same read-out and setting: in the case of TTCTTGATGAACTCTACCTTGT it was -0.835; in that of TTTTCTTTGGTAGTTTCTGCTT, -0.644; in that of TTCAGTTTGGAATCTGCTCTGT, 0.183. Same read-out and setting: in the case of TAAGGAGTAATACATCCCGAAA it was -1.65. As to TAGTAGTTCAGGATGTGCGCGA, the sensor-assay potency score (higher = more potent) is 0.436. On to TTTCTTTGGTAGTTTCTGCTTA, for which the sensor-assay potency score (higher = more potent) was 0.312. The sequence TACTTAGCAATGACAGGGCTTT displayed a sensor-assay potency score (higher = more potent) of -0.252. Still for that read-out and setting: with TTCTTTGGTAGTTTCTGCTTAG the figure was -0.569; with TTGCGTGCCATTGCGAACGTTC, -0.65; with TTGATGAACTCTACCTTGTTGG, 0.0525.
Note: reference of the scale not given here.
